From the supplement of paper PMC10127200
Counter-ions that a name gives are not always drawn.

Experiments:
Test in all cases: Euclidean distance of Cell Painting phenotypic profile (signed KS, 77 features) to DMSO centroid (dimensionless distance); 5 or 10 uM (library dependent); higher = stronger phenotypic change vs DMSO (phenoactivity)
Conditions in all cases: 48 h
786-O = tested on: 786-O
Procedure, shortened: (§1)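 Phenoactivity is computed as Euclidean distance to the median vehicle profile. The profiles, drawn from 77 Harmony features scored as signed Kolmogorov-Smirnov statistics versus same-plate vehicle wells, were corrected for plate position, correlation-weighted and replicate-averaged at the top dose. Stained cells were imaged confocally at 20X (9 fields/well) after 48 h with library compounds at 10 or 5 uM, 0.1% DMSO final, in five cancer lines and a healthy fibroblast line.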

A549 = tested on: A549
Procedure, shortened: as §1

DU145 = tested on: DU145
Procedure, shortened: as §1

FB = tested on: FB
Procedure, shortened: as §1

HEPG2 = tested on: HEPG2
Procedure, shortened: as §1

OVCAR4 = tested on: OVCAR4
Procedure, shortened: as §1

| Structure (SMILES) | Euclidean distance (786-O) | Euclidean distance (A549) | Euclidean distance (DU145) | Euclidean distance (FB) | Euclidean distance (HEPG2) | Euclidean distance (OVCAR4) |
| --- | --- | --- | --- | --- | --- | --- |
| Cc1[nH]c(/C=C2\C(=O)Nc3ccc(S(=O)(=O)N(C)c4cccc(Cl)c4)cc32)c(C)c1C(=O)N1CCN(C)CC1 | 2.57 | 3.08 | 2.03 | 2.51 | 1.47 | 3.13 |
| CN(C)CC(=O)Nc1ccc2[nH]c(=O)c3ccccc3c2c1 | 1.25 | 1.08 | 0.921 | 1.3 | 1.34 | 1.07 |
| CC(C)COc1ccc(CNC(=O)N(Cc2ccc(F)cc2)C2CCN(C)CC2)cc1 [Pimavanserin] | 4.02 | 4.29 | 3 | 5.4 | 5.24 | 3.47 |
| COc1ccc(-c2cc(=O)c3c(O)c(OC)c(O)cc3o2)cc1OC [Eupatilin] | 1.61 | 1.04 | 1.76 | 1.51 | 1.35 | 0.872 |
| CCC(c1ccccc1)c1c(O)c2ccccc2oc1=O (stereo not given) [Phenprocoumon] | 0.851 | 1.11 | 0.728 | 1.04 | 0.975 | 0.957 |
| COc1cc2c(Oc3ccc4[nH]c(C)cc4c3F)ncnc2cc1OCCCN1CCCC1 [Cediranib (AZD2171)] | 4.22 | 4.27 | 3.51 | 4.47 | 3.58 | 4.53 |
| CNS(=O)(=O)C[C@H]1CC[C@H](N(C)c2[nH]cnc3nccc2-3)CC1 | 1.06 | 0.94 | 1.61 | 1.3 | 0.907 | 0.949 |
| C=C[C@H]1CN2CC[C@H]1C[C@@H]2[C@@H](O)c1ccnc2ccc(OC)cc12 [Quinidine sulfate] | 0.69 | 0.88 | 1.08 | 0.954 | 0.831 |  |
| Nc1ccc(O)c(C(=O)O)c1 [Mesalamine] | 1.49 | 0.636 | 2.08 | 1.06 | 0.538 | 1.24 |
| Cc1c(-c2ccnn2C)cc(C(=O)NCc2ccc(S(C)(=O)=O)cn2)c(=O)n1-c1cccc(C(F)(F)F)c1 [Alvelestat (AZD9668)] | 1.01 | 1.73 | 1.04 | 1.06 | 0.869 | 0.81 |
| CCn1cc(C(=O)O)c(=O)c2cc(F)c(N3CCNC(C)C3)c(F)c21 (stereo not given) [Lomefloxacin HCl] | 0.907 | 0.839 | 0.681 | 0.822 | 0.796 | 0.657 |
| COc1cc(CNC(=O)CCCC/C=C\C(C)C)ccc1O [Zucapsaicin] | 0.772 | 0.503 | 0.672 | 0.743 | 0.98 | 1.01 |
| O=C(O)COC(=O)Cc1ccccc1Nc1c(Cl)cccc1Cl [Aceclofenac] | 1.26 | 0.455 | 1.1 | 0.795 | 0.607 | 0.86 |
| CC(C(=O)O)c1cccc(Oc2ccccc2)c1 (stereo not given) [Fenoprofen calcium hydrate] | 1.27 | 0.707 | 0.898 | 0.869 | 0.486 | 1.2 |
| COc1cc(NS(=O)(=O)c2ccc(N)cc2)nc(OC)n1 [SulfadiMethoxine sodium] | 1.05 | 0.781 | 0.776 | 1.03 | 0.428 | 0.631 |
| COC(=O)C1=C(C)NC(C)=C(C(=O)OC)C1c1ccccc1[N+](=O)[O-] [Nifedipine] | 1.37 | 0.783 | 0.776 | 1.11 | 1.58 |  |
| OCc1cc(C(O)CNCCCCCCOCCCCc2ccccc2)ccc1O (stereo not given) [Salmeterol Xinafoate] | 1.27 | 1.68 | 1.58 | 2.11 | 2.19 | 1.28 |
| CCn1cc(C(=O)O)c(=O)c2cnc(N3CCCC3)nc21 [Piromidic Acid] | 1.37 | 0.767 | 0.647 | 0.879 | 0.512 | 1.02 |
| C[S+](CC[C@H](N)C(=O)[O-])C[C@H]1O[C@@H](n2cnc3c(N)ncnc32)[C@H](O)[C@@H]1O (stereo not given in full) [Ademetionine] | 0.708 | 1.02 | 0.772 | 0.885 | 0.304 | 0.658 |
| Oc1ccc2c(c1)CC[C@H](c1ccccc1)[C@@H]2c1ccc(OCCN2CCCC2)cc1 [Lasofoxifene Tartrate] | 2.93 | 2.42 | 3.01 | 2.8 | 4.32 | 2.5 |
| N#Cc1ccc(C(c2ccc(C#N)cc2)n2cncn2)cc1 [Letrozole] | 3.04 | 1.88 | 1.67 | 3.14 | 1.48 | 2.31 |
| CCCCCOc1ccc(-c2ccc(-c3ccc(C(=O)N[C@H]4C[C@@H](O)[C@@H](O)NC(=O)[C@@H]5[C@@H](O)[C@@H](C)CN5C(=O)[C@H]([C@@H](C)O)NC(=O)[C@H]([C@H](O)[C@@H](O)c5ccc(O)cc5)NC(=O)[C@@H]5C[C@@H](O)CN5C(=O)[C@H]([C@@H](C)O)NC4=O)cc3)cc2)cc1 | 0.818 | 0.702 | 1.21 | 0.749 | 1.21 | 1.01 |
| CC(=O)OCC1=C(C(=O)O)N2C(=O)[C@@H](NC(=O)Cc3cccs3)[C@H]2SC1 [Cephalothin] | 1.38 | 0.786 | 0.824 | 1.24 | 1.28 | 1.23 |
| O=C1c2c(O)cc(O)cc2OC(c2ccc(O)c(O)c2)C1O (stereo not given) [Taxifolin (Dihydroquercetin)] | 1.12 | 0.542 | 1.09 | 1.25 | 0.834 | 0.517 |

| Structure (SMILES) | Euclidean distance (786-O) | Euclidean distance (A549) | Euclidean distance (DU145) | Euclidean distance (FB) | Euclidean distance (HEPG2) | Euclidean distance (OVCAR4) |
| --- | --- | --- | --- | --- | --- | --- |
| COc1nc2ccc(Br)cc2cc1[C@@H](c1ccccc1)[C@@](O)(CCN(C)C)c1cccc2ccccc12 [Bedaquiline] | 1.63 | 1.17 | 1.33 | 0.823 | 0.496 | 0.927 |
| CCCCCNC(=N)N/N=C/c1c[nH]c2ccc(OC)cc12 [Tegaserod Maleate] | 5.85 | 4.48 | 5.39 | 6.34 | 4.98 | 5.08 |
| O=C(N[C@H](CO)[C@H](O)c1ccc([N+](=O)[O-])cc1)C(Cl)Cl [Chloramphenicol] | 1.22 | 1 | 1.35 | 0.994 | 0.584 | 1.3 |
| CO[C@@H]1[C@H](OC(=O)/C=C/C=C/C=C/C=C/C(=O)O)CC[C@]2(CO2)[C@H]1[C@@]1(C)O[C@@H]1CC=C(C)C [Fumagillin] | 2.75 | 2.91 | 4.57 | 2.95 | 1.89 | 3.29 |
| Nc1cc(C(F)(F)F)c(-c2cc(N3CCOCC3)nc(N3CCOCC3)n2)cn1 [Buparlisib (BKM120. NVP-BKM120)] | 2.55 | 3.38 | 2.88 | 2.98 | 2.83 | 3.29 |
| CC(C)n1cnc2c(NCCc3ccc(O)cc3)nc(-c3csc4ccccc34)nc21 [StemRegenin 1 (SR1)] | 0.931 | 1.13 | 1.12 | 1.04 | 1.04 | 0.909 |
| CS(=O)(=O)CCC#N [Dapansutrile (OLT1177)] | 0.937 | 0.857 | 2.91 | 0.633 | 0.92 | 1.45 |
| COc1ccc(CCN(C)CCCC(C#N)(c2ccc(OC)c(OC)c2)C(C)C)cc1OC (stereo not given) [Verapamil HCl] | 0.99 | 0.567 | 0.723 | 1.41 | 0.719 |  |
| CN1C[C@@H]2C[C@H]1CN2c1cc2c(cc1F)c(=O)c(C(=O)O)cn2C1CC1 [Danofloxacin Mesylate] | 1.72 | 1.87 | 1.14 | 0.963 | 1.05 | 0.974 |
| CCCS(=O)(=O)N[C@H]1C[C@@H](N(C)c2ncnc3[nH]ccc23)C1 | 0.905 | 1.03 | 1.02 | 1.03 | 0.71 | 1.17 |
| COC(=O)Nc1nc2cc(C(=O)c3ccc(F)cc3)ccc2[nH]1 [Flubendazole] | 2.74 | 2.91 | 3.24 | 2.46 | 2.16 | 3.1 |
| CC(=O)CCCCn1c(=O)c2c(ncn2C)n(C)c1=O [Pentoxifylline] | 1.07 | 0.613 | 1.06 | 1.39 | 0.754 | 1.67 |
| Cc1c(OCC(F)(F)F)ccnc1C[S@@+]([O-])c1nc2ccccc2[nH]1 [Dexlansoprazole] | 0.708 | 0.614 | 0.925 | 1.52 | 0.629 | 1.1 |
| C[C@@](Cc1ccc(O)c(O)c1)(NN)C(=O)O [Carbidopa] | 1.38 | 1.06 | 0.985 | 1.1 | 0.878 | 1.05 |
| O=C(O)c1ccc(C=C2SC(=S)N(c3cccc(C(F)(F)F)c3)C2=O)cc1 | 0.542 | 0.983 | 0.711 | 0.939 | 0.977 | 1.56 |
| Cn1c(=O)c2c(ncn2CC(O)CO)n(C)c1=O (stereo not given) [Dyphylline] | 1.02 | 0.909 | 0.59 | 1.07 | 1.05 | 1.59 |
| CC(C)CC(=O)Nc1n[nH]c2c1CN(C(=O)C1CCN(C)CC1)C2(C)C | 3.52 | 3 | 2.9 | 2.96 | 2.82 | 4.04 |
| OCCN1CCN(CCCN2c3ccccc3Sc3ccc(Cl)cc32)CC1 [Perphenazine] | 1.95 | 2.47 | 1.77 | 2.8 | 2.4 | 2.19 |
| COc1ccc2cc3[n+](cc2c1OC)CCc1cc2c(cc1-3)OCO2 [Berberine Sulfate] | 1.66 | 2.46 | 1.4 | 2.36 | 1.68 | 2.08 |
| CCOc1ccc(Cc2cc([C@@H]3O[C@H](SC)[C@@H](O)[C@H](O)[C@H]3O)ccc2Cl)cc1 [Sotagliflozin (LX4211)] | 1.32 | 1.07 | 1.9 | 0.889 | 0.553 | 0.781 |
| COc1cccc(N2CCN(C3=Nc4c(F)cccc4C(CC(=O)O)N3c3cc(C(F)(F)F)ccc3OC)CC2)c1 (stereo not given) [Letermovir(AIC246)] | 1.22 | 1.44 | 0.984 | 0.978 | 0.523 | 1.01 |
| COc1ccc2c(O[C@@H]3C[C@H]4C(=O)N[C@]5(C(=O)NS(=O)(=O)C6CC6)C[C@H]5/C=C\CCCCN(C)C(=O)[C@@H]4C3)cc(-c3nc(C(C)C)cs3)nc2c1C [Simeprevir] | 1.38 | 2.3 | 1.29 | 0.939 | 0.799 | 1.23 |
| COc1cc(C(=O)NS(=O)(=O)c2ccccc2C)ccc1Cc1cn(C)c2ccc(NC(=O)OC3CCCC3)cc12 [Zafirlukast] | 0.974 | 1.5 | 1.22 | 1.21 | 0.548 | 1.34 |
| CCN(CC)CCNC(=O)c1ccc(N)cc1 [Procainamide HCl] | 0.693 | 1.02 | 0.74 | 0.787 | 0.326 | 1.07 |
